{
  "source": "PubChem BioAssay (NCI)",
  "note": "About 83,000 compounds went through this panel and 20% of them were active in at least one assay; those are over-represented in the sample as a whole.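 Compound tested at a single concentration for 48 hours in 96-well plates; a percent growth value below 10 was scored as active.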 Unmarked numbers belong to inactive results. Calls of active or inactive are those of the source.",
  "data": [
    {"tested_on": "HL-60(TB) leukemia", "assay": "NCI-60 one-dose screen, 48 h (100 = growth as untreated, 0 = no growth, -100 = all killed)", "conditions": "10 µM unless noted", "values": [
      {"smiles": "Cc1cc(N2CCOCC2)nc(N[C@@H]2CCC[C@H](Nc3ccnc4cc(Cl)ccc34)C2)n1", "growth": "-69.5% (active)"},
      {"smiles": "CCOC(=O)C1=C(Nc2ccc(Br)cc2)C(=O)N(CC)C1", "growth": "104%"},
      {"smiles": "COc1ccc2c(c1)OC13Oc4cc(OC)ccc4C=C1CCCC3=C2", "growth": "7.56% (active)"},
      {"smiles": "COc1cc(-c2nc3occn3c2-c2ccnc(NCCCNS(=O)(=O)c3ccc(O)cc3)n2)ccc1F", "growth": "95.3%"},
      {"smiles": "O=C(O)c1cn(C2CC2)c2cc(N3CCN(Cc4cc(Cl)ccc4O)CC3)c(F)cc2c1=O", "growth": "46.4%"},
      {"smiles": "CCC(C)C1NC(=O)C(NC(=O)c2c3nc4c(C(=O)NC5C(=O)NC(C(C)CC)C(=O)N6CCCC6C(=O)N(C)CC(=O)N(C)C(C(C)C)C(=O)OC5C)ccc(C)c4oc-3c(C)c(=O)c2N)C(C)OC(=O)C(C(C)C)N(C)C(=O)CN(C)C(=O)C2CCCN2C1=O", "note": "(configuration not stated)", "growth": "-13.9% (active)"},
      {"smiles": "Nc1cccc2c1CN(C1CCC(=O)NC1=O)C2=O", "note": "(configuration not stated)", "growth": "105%"},
      {"smiles": "NS(=O)(=O)c1ccc(-n2ncc3c(N/N=C/c4ccccc4)ncnc32)cc1", "growth": "83.1%"},
      {"smiles": "CCN1C(=O)N(c2ccccc2)C2Nn3c(s/c(=C4\\C(=O)N(C(C)C)c5ccccc54)c3=O)=NC21", "note": "(configuration not stated)", "growth": "97.8%"},
      {"smiles": "Oc1ccc(C#CCOc2ccccc2)cc1CNCCN(Cc1ccccn1)Cc1ccccn1", "growth": "-13.6% (active)"},
      {"smiles": "COc1ccc2nc(NC(=O)/C(=C/c3cc(OC)c(OC)c(OC)c3)c3ccc(OC)c(OC)c3)sc2c1", "growth": "94.5%"},
      {"smiles": "OC(c1cc(-c2ccccc2)nc2ccc(Cl)cc12)C1CCCCN1", "note": "(configuration not stated)", "growth": "49.7%"}
    ]}
  ]
}
